Reference: PubChem BioAssay (EPA / NIEHS)
Inconclusive results are not listed. Calls of active or inactive are those of the source. Rule for the calls, unless noted: active = hit-call score of the fitted dose curve at least 0.9, where 1 is the maximum; inactive = score below 0.9.

What was measured:
[1] = biological target: Retinoic acid receptor RXR-alpha (Homo sapiens) (UniProt P19793); assay: OT_NURR1_NURR1RXRa_0480: Odyssey Thera (OT) 8-hour HEK293T Protein Complementation Assay for Nurr1/retinoid X receptor (RXR) (AID 2283385; active = hit-call score of the fitted dose curve at least 0.9, where 1 is the maximum)
Procedure, shortened: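 Compounds are applied to HEK293T cells carrying Nurr1 and RXRα linked to reporter fragments. After 8 h, fluorescence intensity reports heterodimer formation, with DMSO as baseline.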

[2] = biological target: Retinoic acid receptor RXR-alpha (Homo sapiens) (UniProt P19793); assay: OT_NURR1_NURR1RXRa_1440: Odyssey Thera (OT) 24-hour HEK293T Protein Complementation Assay for Nurr1/retinoid X receptor (RXR) (AID 2283386; active = hit-call score of the fitted dose curve at least 0.9, where 1 is the maximum)
Procedure, shortened: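 Measured as fluorescence from a reconstituted split reporter, this 24 h HEK293T complementation assay scores compound-induced gain of Nurr1/RXRα association relative to DMSO.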

[3] = biological target: Peroxisome proliferator-activated receptor gamma (Homo sapiens) (UniProt P37231); assay: OT_PPARg_PPARgSRC1_0480: Odyssey Thera (OT) 8-hour Protein-Complementation Assay for Peroxisome Proliferator-activated Receptor Gamma / SRC-1 Co-activator (AID 2283387; active = hit-call score of the fitted dose curve at least 0.9, where 1 is the maximum;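 note: nuclear to cytoplasmic split Venus YFP fluorescence ratio reporting PPARg SRC-1 interaction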)
Procedure, shortened: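 Split-YFP (IFP1/IFP2) PPARg/SRC-1 reporter, HEK293T, 37 °C, 5% CO2; 8 h compound; formaldehyde fix + Draq5; high-content imaging, N/C ratio, ≥350 cells/image, positive direction vs DMSO.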

[4] = read-out: Tumor necrosis factor receptor superfamily member 6 (Homo sapiens) (UniProt P25445); assay: LTEA_HepaRG_FAS: Life Technologies and Expression Analysis (LTEA) Assay for Fas cell surface death receptor (FAS) using HepaRG (AID 2283447); details: mRNA level, 48 h; actives raise or lower the signal
Procedure, shortened: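 Differentiated HepaRG cells in serum-free induction medium were exposed 48 h to 8 half-log concentrations up to 100 uM in 0.5% DMSO, in duplicate. FAS mRNA was measured by qRT-PCR normalised to ACTB, GAPDH and POLR2A; bidirectional fit versus DMSO.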

[5] = read-out: Fatty acid synthase (Homo sapiens) (UniProt P49327); assay: LTEA_HepaRG_FASN: Life Technologies and Expression Analysis (LTEA) Assay for Fatty Acid Synthase (FASN) using HepaRG (AID 2283448); details: mRNA level, 48 h; actives raise or lower the signal
Procedure, shortened: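 Transcript-level assay: HepaRG liver cells are treated for 48 h across an eight-point range topping at 100 uM, and FASN mRNA, normalized to three housekeeping genes, is compared with DMSO controls in both directions.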

[6] = read-out: Cyclin D2 (CCND2), CCND2 (gene 894); assay: LTEA_HepaRG_CCND2: Life Technologies and Expression Analysis (LTEA) Assay for Cyclin D2 (CCND2) using HepaRG (AID 2283449); details: mRNA level, 48 h; actives raise or lower the signal;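 note: CCND2 transcript measured by TaqMan qRT-PCR and normalised to three housekeeping genes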
Procedure, shortened: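 Chemicals in 0.5% DMSO, eight half-log concentrations from 100 uM top, were applied in duplicate for 48 h to human HepaRG cells in serum-free induction medium. CCND2 mRNA by TaqMan qRT-PCR, normalised to ACTB/GAPDH/POLR2A; bidirectional fit versus DMSO.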

[7] = read-out: Cyclin D1 (CCND1), CCND1 (gene 595); assay: LTEA_HepaRG_CCND1: Life Technologies and Expression Analysis (LTEA) Assay for Cyclin D1 (CCND1) using HepaRG (AID 2283451); details: mRNA level, 48 h; actives raise or lower the signal
Procedure, shortened: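 Human liver HepaRG line; 48 h dosing, 8 conc. ≤100 uM, 0.5% DMSO; TaqMan qRT-PCR mRNA, 3 housekeeping genes; bidirectional curve fit vs DMSO.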

[8] = read-out: catalase (CAT), CAT (gene 847); assay: LTEA_HepaRG_CAT: Life Technologies and Expression Analysis (LTEA) Assay for catalase (CAT) using HepaRG (AID 2283452); details: mRNA level, 48 h; actives raise or lower the signal
Procedure, shortened: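 HepaRG cells in serum-free induction medium, 0.5% DMSO vehicle, exposed 48 h in duplicate over 8 half-log concentrations from 100 uM. CAT mRNA measured by qRT-PCR, normalized to ACTB, GAPDH, POLR2A; bidirectional fit versus DMSO.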

[9] = CEETOX_H295R_OHPREG: CeeTox H295R High-throughput Steroidogenesis Assay for OH-Pregnenolone (OHPREG) (AID 2283434); details: actives raise or lower the signal
Procedure, shortened: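 H295R cells pre-stimulated 48 h with 10 uM forskolin, then exposed 48 h to chemical in 0.1% DMSO. 17alpha-hydroxypregnenolone in medium quantified by MTBE extraction and HPLC-MS/MS; bidirectional fit versus DMSO, viability checked by MTT.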

[10] = CEETOX_H295R_OHPROG: CeeTox H295R High-throughput Steroidogenesis Assay for OH-Progesterone (OHPROG) (AID 2283435); details: actives raise or lower the signal
Procedure, shortened: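 Secreted 17alpha-hydroxyprogesterone is read by tandem MS from media of forskolin-primed H295R cells dosed with chemical for 48 h. Activity is fitted in both directions against DMSO baseline; cytotoxic concentrations are re-tested diluted.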

[11] = CEETOX_H295R_ESTRADIOL: CeeTox H295R High-throughput Steroidogenesis Assay for Estradiol (AID 2283440); details: actives raise or lower the signal;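 note: estradiol secreted into medium quantified by LC-MS/MS after dansyl derivatisation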
Procedure, shortened: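 Following OECD 456 with minor changes, H295R cells received 10 uM forskolin for 48 h and then test chemical for 48 h. Hormone output was read by HPLC-MS/MS, with cytotoxic concentrations diluted until MTT viability reached ≥70%.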

[12] = CEETOX_H295R_ESTRONE: CeeTox H295R High-throughput Steroidogenesis Assay for Estrone (AID 2283441); details: actives raise or lower the signal;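 note: estrone secreted into medium measured by LC-MS/MS after dansyl derivatization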
Procedure, shortened: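 H295R cells; 48 h forskolin (10 uM) prestimulation; 48 h compound exposure, 0.1% DMSO final. Medium estrone: MTBE extraction, dansyl derivatization, HPLC-MS/MS. Bidirectional fit vs DMSO.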

[13] = CEETOX_H295R_PROG: CeeTox H295R High-throughput Steroidogenesis Assay for Progesterone (PROG) (AID 2283442); details: actives raise or lower the signal
Procedure, shortened: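 Adrenal H295R line, forskolin-stimulated (10 uM, 48 h) before dosing. 48 h exposure, 0.1% DMSO vehicle. Secreted progesterone by reverse-phase HPLC with ESI+ MS/MS quantification; DMSO-normalised bidirectional curve fit.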

[14] = read-out: Cyclin Dependent Kinase Inhibitor 1A (CDKN1A), CDKN1A (gene 1026); assay: LTEA_HepaRG_CDKN1A: Life Technologies and Expression Analysis (LTEA) Assay for Cyclin Dependent Kinase Inhibitor 1A (CDKN1A) using HepaRG (AID 2283450); details: mRNA level, 48 h; actives raise or lower the signal
Procedure, shortened: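 Cryopreserved HepaRG cells were plated and cultured 48 h, then switched to serum-free induction medium. Chemicals (eight half-log concentrations, top 100 uM, 0.5% DMSO) were applied for 48 h. Lysates underwent qRT-PCR for CDKN1A with housekeeping normalization.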

[15] = CEETOX_H295R_11DCORT: CeeTox H295R High-throughput Steroidogenesis Assay for 11-Deoxycortisol (11DCORT) (AID 2283432); details: actives raise or lower the signal
Procedure, shortened: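 Steroidogenesis in human H295R cells: 48 h chemical exposure after forskolin priming, 11-deoxycortisol measured by LC-MS/MS.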

[16] = CEETOX_H295R_CORTISOL: CeeTox H295R High-throughput Steroidogenesis Assay for Cortisol (AID 2283438); details: actives raise or lower the signal;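 note: cortisol secreted into medium quantified by LC-MS/MS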
Procedure, shortened: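 Human adrenocortical H295R cells (passage ≤10) received test chemicals for 48 h after forskolin priming. Secreted cortisol was measured by LC-MS/MS.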

[17] = CEETOX_H295R_DOC: CeeTox H295R High-throughput Steroidogenesis Assay for DOC (AID 2283439); details: actives raise or lower the signal
Procedure, shortened: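 Secreted DOC was quantified from H295R media by HPLC-MS/MS after 48 h chemical exposure following 48 h forskolin (10 uM) prestimulation. Values were fitted in both directions relative to DMSO, the negative control and baseline.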

Measured: AC50

Chain of Fatty acid synthase (Homo sapiens) (P49327 whole entry, looked up): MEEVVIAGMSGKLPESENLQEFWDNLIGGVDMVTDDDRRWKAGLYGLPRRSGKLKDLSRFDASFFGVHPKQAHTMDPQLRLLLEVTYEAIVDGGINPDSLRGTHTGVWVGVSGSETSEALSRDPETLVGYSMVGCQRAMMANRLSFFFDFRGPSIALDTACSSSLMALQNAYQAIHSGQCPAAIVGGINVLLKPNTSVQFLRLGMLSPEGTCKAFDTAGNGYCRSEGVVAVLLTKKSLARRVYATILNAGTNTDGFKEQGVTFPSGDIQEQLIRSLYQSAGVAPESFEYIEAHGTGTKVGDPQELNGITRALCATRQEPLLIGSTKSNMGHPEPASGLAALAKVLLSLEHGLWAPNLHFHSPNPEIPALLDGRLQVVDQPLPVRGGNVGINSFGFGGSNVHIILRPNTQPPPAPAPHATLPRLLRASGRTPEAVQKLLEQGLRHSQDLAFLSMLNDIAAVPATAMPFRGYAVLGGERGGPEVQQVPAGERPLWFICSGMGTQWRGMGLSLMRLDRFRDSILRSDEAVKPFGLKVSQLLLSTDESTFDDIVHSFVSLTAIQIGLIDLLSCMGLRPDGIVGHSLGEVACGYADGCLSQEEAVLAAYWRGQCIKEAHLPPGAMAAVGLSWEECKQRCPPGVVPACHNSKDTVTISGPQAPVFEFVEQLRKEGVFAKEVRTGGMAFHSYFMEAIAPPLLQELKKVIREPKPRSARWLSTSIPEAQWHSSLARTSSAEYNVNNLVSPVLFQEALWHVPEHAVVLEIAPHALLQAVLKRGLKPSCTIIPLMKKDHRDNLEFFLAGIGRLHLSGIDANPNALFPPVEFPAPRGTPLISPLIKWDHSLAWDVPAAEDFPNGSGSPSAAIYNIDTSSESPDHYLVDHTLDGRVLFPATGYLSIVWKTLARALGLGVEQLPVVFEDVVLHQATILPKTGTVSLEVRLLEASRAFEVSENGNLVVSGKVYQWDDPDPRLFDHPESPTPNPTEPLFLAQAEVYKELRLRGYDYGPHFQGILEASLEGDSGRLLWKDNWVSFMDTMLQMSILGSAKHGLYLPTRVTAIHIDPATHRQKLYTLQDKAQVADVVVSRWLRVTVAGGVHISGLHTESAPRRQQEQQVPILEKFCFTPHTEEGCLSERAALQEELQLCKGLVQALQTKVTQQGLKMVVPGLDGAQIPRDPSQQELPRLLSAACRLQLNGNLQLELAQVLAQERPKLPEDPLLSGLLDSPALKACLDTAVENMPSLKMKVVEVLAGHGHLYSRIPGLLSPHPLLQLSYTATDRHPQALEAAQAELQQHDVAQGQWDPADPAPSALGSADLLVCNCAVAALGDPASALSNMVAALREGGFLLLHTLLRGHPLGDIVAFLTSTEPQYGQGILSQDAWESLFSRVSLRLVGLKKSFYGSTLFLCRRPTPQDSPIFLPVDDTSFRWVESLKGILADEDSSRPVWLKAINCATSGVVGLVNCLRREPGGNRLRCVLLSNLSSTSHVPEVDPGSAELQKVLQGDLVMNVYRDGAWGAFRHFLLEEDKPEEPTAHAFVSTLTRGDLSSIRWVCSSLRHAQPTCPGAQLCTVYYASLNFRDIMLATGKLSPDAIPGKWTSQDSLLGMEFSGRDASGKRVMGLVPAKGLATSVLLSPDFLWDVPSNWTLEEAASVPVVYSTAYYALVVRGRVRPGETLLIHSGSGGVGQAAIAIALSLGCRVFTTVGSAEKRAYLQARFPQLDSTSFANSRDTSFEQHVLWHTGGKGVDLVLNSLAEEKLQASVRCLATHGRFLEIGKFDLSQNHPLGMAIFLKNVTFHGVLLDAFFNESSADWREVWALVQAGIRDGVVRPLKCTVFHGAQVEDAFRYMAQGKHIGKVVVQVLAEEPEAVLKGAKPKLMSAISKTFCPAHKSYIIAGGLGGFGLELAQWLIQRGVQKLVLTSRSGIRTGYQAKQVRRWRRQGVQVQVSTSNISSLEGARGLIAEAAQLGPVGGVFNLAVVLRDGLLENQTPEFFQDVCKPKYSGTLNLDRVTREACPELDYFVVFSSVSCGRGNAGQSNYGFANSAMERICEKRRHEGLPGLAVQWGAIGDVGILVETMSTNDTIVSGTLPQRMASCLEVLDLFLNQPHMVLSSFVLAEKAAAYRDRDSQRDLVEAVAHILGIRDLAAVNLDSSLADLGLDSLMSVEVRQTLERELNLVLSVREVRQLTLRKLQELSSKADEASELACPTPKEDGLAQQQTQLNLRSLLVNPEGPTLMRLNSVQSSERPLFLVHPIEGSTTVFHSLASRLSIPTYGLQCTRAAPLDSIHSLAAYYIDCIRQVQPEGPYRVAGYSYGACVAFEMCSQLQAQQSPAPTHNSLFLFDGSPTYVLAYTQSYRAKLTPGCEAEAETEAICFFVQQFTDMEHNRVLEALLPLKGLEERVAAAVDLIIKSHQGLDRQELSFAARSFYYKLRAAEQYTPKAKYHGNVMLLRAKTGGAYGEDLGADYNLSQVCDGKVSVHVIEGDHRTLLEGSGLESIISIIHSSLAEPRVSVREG
Chain of Peroxisome proliferator-activated receptor gamma (Homo sapiens) (P37231 whole entry, looked up): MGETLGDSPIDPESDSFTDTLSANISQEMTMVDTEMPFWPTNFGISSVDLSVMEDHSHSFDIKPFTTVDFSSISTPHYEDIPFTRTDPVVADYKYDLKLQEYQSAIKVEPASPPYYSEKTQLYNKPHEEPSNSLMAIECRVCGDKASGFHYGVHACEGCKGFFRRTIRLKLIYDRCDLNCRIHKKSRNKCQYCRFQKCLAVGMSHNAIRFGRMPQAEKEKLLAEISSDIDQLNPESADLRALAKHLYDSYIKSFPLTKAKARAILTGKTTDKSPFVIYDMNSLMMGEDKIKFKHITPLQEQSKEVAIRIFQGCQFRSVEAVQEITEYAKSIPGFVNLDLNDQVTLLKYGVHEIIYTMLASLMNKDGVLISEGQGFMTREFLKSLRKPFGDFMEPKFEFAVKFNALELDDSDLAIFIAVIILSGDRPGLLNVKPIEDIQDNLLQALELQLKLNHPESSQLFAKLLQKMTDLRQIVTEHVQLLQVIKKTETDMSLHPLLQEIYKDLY
Chain of Retinoic acid receptor RXR-alpha (Homo sapiens) (P19793 whole entry, looked up, the tested form may be a part): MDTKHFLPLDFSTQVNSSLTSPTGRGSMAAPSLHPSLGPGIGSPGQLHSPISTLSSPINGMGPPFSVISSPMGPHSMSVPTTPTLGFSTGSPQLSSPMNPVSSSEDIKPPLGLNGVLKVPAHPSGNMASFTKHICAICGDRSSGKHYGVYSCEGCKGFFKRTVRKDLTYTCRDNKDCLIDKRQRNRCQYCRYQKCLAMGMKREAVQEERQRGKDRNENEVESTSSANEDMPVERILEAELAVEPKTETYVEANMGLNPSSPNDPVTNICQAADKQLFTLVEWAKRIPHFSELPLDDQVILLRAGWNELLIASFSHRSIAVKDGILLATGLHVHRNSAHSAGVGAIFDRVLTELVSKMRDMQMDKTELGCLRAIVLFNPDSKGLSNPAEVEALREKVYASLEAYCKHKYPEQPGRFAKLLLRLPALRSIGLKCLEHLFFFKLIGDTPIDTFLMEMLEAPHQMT

OCCOCCOCCO
inactive: [1] | [2] | [3] | [4] | [5] | [6] | [7] | [8]

CCCCOC(=O)c1ccccc1
inactive: [1] | [2] | [3] | [4] | [5] | [6] | [7] | [8]

CCCCCCCC1CCC(=O)O1 (stereo not drawn)
not listed: [2] | [14] | [15] | [16] | [17]
inactive: all other assays above

CCOC(N)=O
inactive: [1] | [2] | [4] | [5] | [6] | [7] | [8]

OC(Cn1cncn1)(Cn1cncn1)c1ccc(F)cc1F
inactive: [1] | [2] | [3] | [4] | [5] | [6] | [7] | [8]

CCCCCCOC(=O)CC(CC(=O)OCCCCCC)(OC(=O)CCC)C(=O)OCCCCCC
inactive: [1] | [3] | [4] | [5] | [6] | [14] | [7] | [8]

CCc1ccc(O)c(C(C)(C)C)c1
inactive: [3] | [4] | [5] | [14] | [7] | [8]

CCCCCCCCN(C)C
not listed: [11] | [12] | [14]
inactive: all other assays above

C[C@]12C=CC(=O)C=C1CC[C@H]1[C@@H]3C[C@@H](O)[C@](O)(C(=O)CO)[C@@]3(C)C[C@H](O)[C@@]12F
active: [17] 11.2 µM
not listed: [11] | [12]
inactive: all other assays above

CCCc1ccccc1
inactive: [1] | [2] | [3] | [4] | [5] | [7] | [8]
